Data from the supplement of paper PMC10515830.
Where a name gives a salt, the structure may show the parent alone.

The compounds below were run on Danio rerio larvae (5 dpf) (assay: difference in habituation to acoustic stimuli vs DMSO (percentage points); higher = more habituation than DMSO). Details: 10 µM; exposure time 6 h.
Summary of the method: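 In 96-well plates, 48 wild-type zebrafish larvae aged 5 dpf per compound received 100 µL egg water with library compound at 10 µM final for 6 h. Three hours into this, a 3-h programme of moving lines and 100 ms, 400Hz tones ran at 28.5 ℃ while plates were photographed every 6 s. Z-LaP Tracker scored the behaviours, and each is given as the compound mean minus the vehicle control mean in percentage points.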
`CC(C)NCC(O)c1ccc(NS(C)(=O)=O)cc1` (stereo not given) [Sotalol (hydrochloride)] was tested, and the “difference in habituation to acoustic stimuli” value (from here on “difference in habituation”) was -2.03.
For `CO[C@H]1C[C@@H]2CC[C@@H](C)[C@@](O)(O2)C(=O)C(=O)N2CCCC[C@H]2C(=O)O[C@H]([C@H](C)C[C@@H]2CC[C@@H](O)[C@H](OC)C2)CC(=O)[C@H](C)/C=C(\C)[C@@H](O)[C@@H](OC)C(=O)[C@H](C)C[C@H](C)/C=C/C=C/C=C/1C` [Rapamycin], the “difference in habituation” value was -0.387.
With `CC(C(=O)O)c1cccc(C(=O)c2ccccc2)c1` (racemic) [(±)-Ketoprofen] the “difference in habituation” value was 6.2.
For `CC(=O)O[C@H]1Cc2ccccc2N(C(N)=O)c2ccccc21` [Eslicarbazepine Acetate], the “difference in habituation” value was -4.75.
`CCN[C@H]1C[C@H](C)S(=O)(=O)c2sc(S(N)(=O)=O)cc21` [Dorzolamide (hydrochloride)] was tested, and the “difference in habituation” value was 2.29.
For `O=C(C1CCCCC1)N1CC(=O)N2CCc3ccccc3C2C1` (stereo not given) [Praziquantel], the “difference in habituation” value was 11.
In the case of `CC(=O)NO` [Acetohydroxamic Acid], the “difference in habituation” value is reported as 3.36.
In the case of `OC(c1cc(C(F)(F)F)nc2c(C(F)(F)F)cccc12)C1CCCCN1` (stereo not given) [Mefloquine (hydrochloride)], the “difference in habituation” value is reported as -0.417.
For `CC(C)NCC(O)COc1ccc(CC(N)=O)cc1` (racemic) [(±)-Atenolol], the “difference in habituation” value was 1.78.
For `C[C@@H]1NC(=O)[C@@H](N)CNC(=O)[C@H](C2CCNC(=N)N2)NC(=O)/C(=C/NC(N)=O)NC(=O)[C@H](CNC(=O)CC(N)CCCN)NC1=O.N=C1NCC[C@H]([C@@H]2NC(=O)/C(=C/NC(N)=O)NC(=O)[C@H](CNC(=O)C[C@@H](N)CCCN)NC(=O)[C@H](CO)NC(=O)[C@@H](N)CNC2=O)N1` [Capreomycin (sulfate)], the “difference in habituation” value was 2.2.
